Among the data in paper PMC7862700, “An all-to-all approach to the identification of sequence-specific readers for epigenetic DNA modifications on cytosine” are binding signal values, retold here.

Common to all, as to assay: DAPPL (digital affinity profiling via proximity ligation, sequencing); 10 mM Tris-HCl pH 7.5, 50 mM NaCl, 1 mM DTT, 4% glycerol, room temperature, 30 min; GST-TFs on glutathione beads, 16-mer random dsDNA library, 0.1% formaldehyde crosslink after washing; high values mean tight binding
Holding throughout (conditions): protein: recombinant; tags: N-terminal GST; dsDNA, one strand shown

One experiment has as its target T1, ERF (Homo sapiens, UniProt P50548 1-548).
T1 sequence: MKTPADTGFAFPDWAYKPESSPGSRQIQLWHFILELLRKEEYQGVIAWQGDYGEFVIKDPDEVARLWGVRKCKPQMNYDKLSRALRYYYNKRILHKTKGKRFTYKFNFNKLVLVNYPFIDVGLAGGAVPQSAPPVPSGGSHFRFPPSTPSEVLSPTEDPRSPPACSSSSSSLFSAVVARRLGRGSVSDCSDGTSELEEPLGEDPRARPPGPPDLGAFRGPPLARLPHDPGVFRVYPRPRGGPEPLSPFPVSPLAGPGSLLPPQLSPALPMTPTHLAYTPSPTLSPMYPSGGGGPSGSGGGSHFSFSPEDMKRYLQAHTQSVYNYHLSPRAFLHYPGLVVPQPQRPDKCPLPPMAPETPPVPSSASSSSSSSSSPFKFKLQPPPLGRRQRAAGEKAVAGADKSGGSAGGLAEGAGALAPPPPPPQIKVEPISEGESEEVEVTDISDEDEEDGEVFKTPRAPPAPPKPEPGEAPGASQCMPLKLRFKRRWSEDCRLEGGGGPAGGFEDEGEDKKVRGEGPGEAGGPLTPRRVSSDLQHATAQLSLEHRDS
An outline of the steps: (§1)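 Binding signal is given per hexamer as its read frequency for a factor divided by its frequency in the tag-only sample. GST-fused human transcription factors were expressed in yeast, captured on glutathione beads, barcoded with DNA and pooled with that sample, then incubated with 200 nmole of a 16-mer random double-stranded DNA library in Tris/NaCl/DTT/glycerol buffer for 30 min at room temperature. The pools were then washed, crosslinked, proximity-ligated, amplified by PCR and sequenced on an Illumina NextSeq500.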

For another experiment, the target named is T2, ETV3L (Homo sapiens, UniProt Q6ZN32 1-361).
T2 sequence: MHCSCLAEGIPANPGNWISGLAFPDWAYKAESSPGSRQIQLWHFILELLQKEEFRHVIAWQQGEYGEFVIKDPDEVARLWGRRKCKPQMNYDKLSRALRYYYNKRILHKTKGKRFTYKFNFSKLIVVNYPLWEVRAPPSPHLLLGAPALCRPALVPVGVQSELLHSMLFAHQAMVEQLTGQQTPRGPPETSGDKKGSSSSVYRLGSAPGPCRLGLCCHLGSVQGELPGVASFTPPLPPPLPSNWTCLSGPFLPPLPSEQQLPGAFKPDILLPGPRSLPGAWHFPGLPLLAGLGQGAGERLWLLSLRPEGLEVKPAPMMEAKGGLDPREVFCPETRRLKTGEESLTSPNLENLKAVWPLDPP
An outline of the steps: as §1

In a further experiment the target is T3, ETS2 (Homo sapiens, UniProt P15036 1-469).
T3 sequence: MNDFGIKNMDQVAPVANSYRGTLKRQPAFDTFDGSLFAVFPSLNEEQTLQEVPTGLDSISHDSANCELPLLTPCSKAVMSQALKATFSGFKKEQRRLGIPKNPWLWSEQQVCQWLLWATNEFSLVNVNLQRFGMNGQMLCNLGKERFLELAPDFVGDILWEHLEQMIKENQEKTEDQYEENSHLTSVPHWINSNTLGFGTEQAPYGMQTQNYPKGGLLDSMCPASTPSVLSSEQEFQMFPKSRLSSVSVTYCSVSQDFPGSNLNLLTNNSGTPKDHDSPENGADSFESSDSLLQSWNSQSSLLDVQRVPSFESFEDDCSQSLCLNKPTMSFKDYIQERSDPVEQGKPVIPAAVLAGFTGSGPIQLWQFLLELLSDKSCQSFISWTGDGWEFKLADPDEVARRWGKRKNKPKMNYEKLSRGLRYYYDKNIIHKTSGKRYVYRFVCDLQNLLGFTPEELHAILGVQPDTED
An outline of the steps: as §1

For the next experiment, the target named is T4, SPDEF (Homo sapiens, UniProt O95238 1-335).
T4 sequence: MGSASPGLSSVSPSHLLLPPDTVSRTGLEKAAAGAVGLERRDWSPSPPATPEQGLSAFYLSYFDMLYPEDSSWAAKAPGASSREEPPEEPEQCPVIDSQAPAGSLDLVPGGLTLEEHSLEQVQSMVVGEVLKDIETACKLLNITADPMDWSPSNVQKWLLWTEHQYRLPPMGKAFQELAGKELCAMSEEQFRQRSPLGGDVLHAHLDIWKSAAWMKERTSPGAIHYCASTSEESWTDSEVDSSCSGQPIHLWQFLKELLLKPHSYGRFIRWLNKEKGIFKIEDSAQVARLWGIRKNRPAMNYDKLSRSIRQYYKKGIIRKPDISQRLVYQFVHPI
An outline of the steps:
as §1

The next experiment deals with T5, ETV7 (Homo sapiens, UniProt Q9Y603 1-341).
T5 sequence: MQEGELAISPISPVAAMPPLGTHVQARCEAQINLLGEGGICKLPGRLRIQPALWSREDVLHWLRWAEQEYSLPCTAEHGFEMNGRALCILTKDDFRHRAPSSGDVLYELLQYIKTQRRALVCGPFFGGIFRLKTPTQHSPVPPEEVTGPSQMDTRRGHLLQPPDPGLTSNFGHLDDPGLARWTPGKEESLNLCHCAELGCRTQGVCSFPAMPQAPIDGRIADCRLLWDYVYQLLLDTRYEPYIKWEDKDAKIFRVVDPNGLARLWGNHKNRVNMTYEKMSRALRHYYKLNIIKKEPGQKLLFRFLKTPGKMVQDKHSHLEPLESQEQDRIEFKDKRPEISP
The gist of the method:
as §1

A further experiment addresses T6, ELF5 (Homo sapiens, UniProt Q9UKW6-2 1-255).
T6 sequence: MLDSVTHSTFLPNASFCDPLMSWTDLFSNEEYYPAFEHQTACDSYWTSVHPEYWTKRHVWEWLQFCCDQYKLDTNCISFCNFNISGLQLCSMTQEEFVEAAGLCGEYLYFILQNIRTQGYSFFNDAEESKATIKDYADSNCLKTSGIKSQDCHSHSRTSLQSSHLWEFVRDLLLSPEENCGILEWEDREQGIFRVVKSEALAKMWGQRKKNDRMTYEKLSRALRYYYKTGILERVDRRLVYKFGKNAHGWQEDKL
An outline of the steps:
as §1

The target of another experiment is T7, ETV3 (Homo sapiens, UniProt P41162-2 1-143).
T7 sequence: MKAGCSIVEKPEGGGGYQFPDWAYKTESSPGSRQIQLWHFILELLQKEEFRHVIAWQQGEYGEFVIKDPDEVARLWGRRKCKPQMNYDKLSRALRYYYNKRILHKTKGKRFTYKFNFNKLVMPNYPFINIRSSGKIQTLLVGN
An outline of the steps: as §1

Another experiment addresses ETV6 (Homo sapiens, UniProt P41212 1-452). The gist of the method:
as §1

Chain of ETV6 (P41212 whole entry): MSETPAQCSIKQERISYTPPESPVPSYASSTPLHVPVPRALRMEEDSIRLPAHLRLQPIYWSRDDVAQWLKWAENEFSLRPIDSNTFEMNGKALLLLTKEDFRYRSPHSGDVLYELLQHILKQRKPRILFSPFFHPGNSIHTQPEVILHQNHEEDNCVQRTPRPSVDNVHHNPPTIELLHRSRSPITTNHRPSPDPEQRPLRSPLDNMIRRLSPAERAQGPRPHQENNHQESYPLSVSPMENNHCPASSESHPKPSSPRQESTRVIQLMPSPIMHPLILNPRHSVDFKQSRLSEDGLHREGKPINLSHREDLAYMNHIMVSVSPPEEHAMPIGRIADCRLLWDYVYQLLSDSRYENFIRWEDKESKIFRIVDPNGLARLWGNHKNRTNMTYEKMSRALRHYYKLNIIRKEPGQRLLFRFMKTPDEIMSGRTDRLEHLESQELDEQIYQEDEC

On to TCTCCG, for which the binding signal is 1.38 fold enrichment (6-mer frequency, TF over GST control) with ERF; 1.43 fold enrichment (6-mer frequency, TF over GST control) with ETV3L; 1.62 fold enrichment (6-mer frequency, TF over GST control) with ETS2; 1.65 fold enrichment (6-mer frequency, TF over GST control) in the experiment with SPDEF; 1.31 fold enrichment (6-mer frequency, TF over GST control) with ETV7; 1.56 fold enrichment (6-mer frequency, TF over GST control) with ELF5. The binding signal was 1.66 fold enrichment (6-mer frequency, TF over GST control) with ETV3 and 1.48 fold enrichment (6-mer frequency, TF over GST control) in the experiment with ETV6.

With CGCTTA, the binding signal in the experiment with ERF is 1.31 fold enrichment (6-mer frequency, TF over GST control); in the experiment with ETV3L it was 1.3 fold enrichment (6-mer frequency, TF over GST control); with ETS2, 1.25 fold enrichment (6-mer frequency, TF over GST control); with SPDEF it was 1.3 fold enrichment (6-mer frequency, TF over GST control); in the experiment with ETV7, 1.31 fold enrichment (6-mer frequency, TF over GST control); with ELF5 it was 1.19 fold enrichment (6-mer frequency, TF over GST control). Besides, the binding signal with ETV3 was 1.34 fold enrichment (6-mer frequency, TF over GST control); in the experiment with ETV6 it was 1.11 fold enrichment (6-mer frequency, TF over GST control).

As to CTAAAC, the binding signal with ERF was 1.17 fold enrichment (6-mer frequency, TF over GST control); in the experiment with ETV3L, 1.18 fold enrichment (6-mer frequency, TF over GST control); with ETS2 it was 1.19 fold enrichment (6-mer frequency, TF over GST control); with SPDEF, 1.22 fold enrichment (6-mer frequency, TF over GST control); in the experiment with ETV7 it was 1.2 fold enrichment (6-mer frequency, TF over GST control); with ELF5, 1.19 fold enrichment (6-mer frequency, TF over GST control). For the same sequence, the binding signal with ETV3 is 1.25 fold enrichment (6-mer frequency, TF over GST control); with ETV6 it was 1.17 fold enrichment (6-mer frequency, TF over GST control).

As for ACAAAA, the binding signal with ERF was 1.18 fold enrichment (6-mer frequency, TF over GST control); with ETV3L, 1.2 fold enrichment (6-mer frequency, TF over GST control); in the experiment with ETS2 it was 1.2 fold enrichment (6-mer frequency, TF over GST control); with SPDEF, 1.11 fold enrichment (6-mer frequency, TF over GST control); with ETV7, 1.15 fold enrichment (6-mer frequency, TF over GST control); with ELF5 it was 1.21 fold enrichment (6-mer frequency, TF over GST control). Also, the binding signal is 1.13 fold enrichment (6-mer frequency, TF over GST control) with ETV3 and 1.17 fold enrichment (6-mer frequency, TF over GST control) in the experiment with ETV6.

CTAGTA: the binding signal was 1.17 fold enrichment (6-mer frequency, TF over GST control) with ERF; 1.08 fold enrichment (6-mer frequency, TF over GST control) in the experiment with ETV3L; 1.18 fold enrichment (6-mer frequency, TF over GST control) with ETS2; 1.11 fold enrichment (6-mer frequency, TF over GST control) in the experiment with SPDEF; 1.11 fold enrichment (6-mer frequency, TF over GST control) with ETV7; 1.08 fold enrichment (6-mer frequency, TF over GST control) in the experiment with ELF5. Besides, the binding signal in the experiment with ETV3 was 1.13 fold enrichment (6-mer frequency, TF over GST control); with ETV6, 1.12 fold enrichment (6-mer frequency, TF over GST control).

ACCCAC: the binding signal in the experiment with ERF was 1.2 fold enrichment (6-mer frequency, TF over GST control); with ETV3L, 1.02 fold enrichment (6-mer frequency, TF over GST control); with ETS2, 1.15 fold enrichment (6-mer frequency, TF over GST control); with SPDEF, 1.21 fold enrichment (6-mer frequency, TF over GST control); with ETV7, 1.18 fold enrichment (6-mer frequency, TF over GST control); with ELF5, 1.19 fold enrichment (6-mer frequency, TF over GST control). Also, the binding signal with ETV3 was 1.13 fold enrichment (6-mer frequency, TF over GST control); with ETV6, 1.2 fold enrichment (6-mer frequency, TF over GST control).
